This passage reports AC50 and outcome results from PubChem BioAssay (EPA / NIEHS).

Results filed as inconclusive are left out. The source made the active and inactive calls. The calls were made as follows, unless noted: active = hit-call score of the fitted dose curve at least 0.9, where 1 is the maximum; inactive = score below 0.9.

The first assay has as its system SRD5A2 (gene 6716). Kind of assay: CCTE_Deisenroth_5AR_NBTE_ratio: CCTE's 5alpha-reductase NanoBRET Target Engagement Assay - Ratio, Deisenroth Lab (AID 2284322). To be noted: actives raise or lower the signal. Summed up:
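HEK293T transiently expressing SRD5A2-NanoLuc; cells exposed to chemical (8-point, 10 nM - 29.9 uM) for 5 h total, testosterone tracer added for final 2 h. NanoBRET acceptor/donor ratio (650/460 nm), bidirectional fit vs DMSO.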
A general note: Bioluminescence resonance energy transfer reports proximity on the nanometre scale.
Regarding `O=C(O)c1cc(N=Nc2ccc(S(=O)(=O)Nc3ccccn3)cc2)ccc1O`, the AC50 (commonly the concentration at which the activity in the assay is half-maximal) was 58.5 µM (active). Turning to `CCC(C)(C)C(=O)O[C@H]1C[C@@H](C)C=C2C=C[C@H](C)[C@H](CC[C@@H]3C[C@@H](O)CC(=O)O3)[C@H]21`, the outcome was inactive. On to `CC[C@H]1OC(=O)[C@H](C)[C@@H](O[C@H]2C[C@@](C)(OC)[C@@H](O)[C@H](C)O2)[C@H](C)[C@@H](O[C@@H]2O[C@H](C)C[C@H](N(C)C)[C@H]2O)[C@](C)(O)C[C@@H](C)C(=O)[C@H](C)[C@@H](O)[C@]1(C)O`, for which the outcome was inactive. `O=C(OC[C@H]1O[C@@H](OC(=O)c2cc(O)c(O)c(OC(=O)c3cc(O)c(O)c(O)c3)c2)[C@H](OC(=O)c2cc(O)c(O)c(OC(=O)c3cc(O)c(O)c(O)c3)c2)[C@@H](OC(=O)c2cc(O)c(O)c(OC(=O)c3cc(O)c(O)c(O)c3)c2)[C@@H]1OC(=O)c1cc(O)c(O)c(OC(=O)c2cc(O)c(O)c(O)c2)c1)c1cc(O)c(O)c(OC(=O)c2cc(O)c(O)c(O)c2)c1`: the outcome was inactive. Regarding `CN(C)c1ccc(N=NS(=O)(=O)O)cc1`, the AC50 was 64.2 µM (active).

Turning to `CCOC(=O)c1ccc(C2CCC(NC[C@H](O)COc3ccc(O)c(NS(C)(=O)=O)c3)CC2)cc1` (stereo partly specified), the AC50 was 79.2 µM (active).

Test system in a further assay: not listed separately
The assay is described as follows: TAMU_PeakParms_SingleDonor1434_Asystole: Texas A&M University (TAMU) 1.5-hr Human Induced Pluripotent Stem Cell (iPSC)-derived Cardiomyocytes Calcium (Ca+2) Flux Assay for Cardiotoxicity: Asystole (quiescence of beating) (AID 2284328; active = hit-call score of the fitted dose curve at least 0.9, where 1 is the maximum).
Settings: not given
A digest of the protocol:
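Average Ca2+-flux peak frequency (beats/s) was recorded in single-donor iPSC-derived cardiomyocytes after 90 min exposure (0.2–100 uM final, 0.5% DMSO). Asystole POD set as EC95 against DMSO, no preprocessing.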
Regarding `O=C1CCC(N2C(=O)c3ccccc3C2=O)C(=O)N1` (stereo unspecified), the result was inactive.

For the compound `CCCCCCc1ccc(O)cc1O`, the outcome was inactive. Same read-out and setting: the same measure for `NC(=O)NO`: “inactive”.

The next assay deals with Brachyury (BRA) Protein Expression, Deisenroth Lab, TBXT (gene 6862). Kind of assay: CCTE_Deisenroth_DEVTOX-GLR_legacy_Bra: (Legacy) CCTE's DevTox GLR-Endo Assay Evaluation of Brachyury (BRA) Protein Expression, Deisenroth Lab (AID 2284329).
Settings: not given
A digest of the protocol:
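Human pluripotent RUES2-GLR line was exposed twice during 48 h differentiation to a 10-point series, 1 nM - 200 uM. Fraction of Bra-positive cells was scored by imaging against pluripotent baseline and fitted after 0.2% DMSO subtraction.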
Consider `O=C(O)c1cc(N=Nc2ccc(S(=O)(=O)Nc3ccccn3)cc2)ccc1O`, for which the result was inactive.

In the case of `CC[C@H](C)C(=O)O[C@H]1C[C@@H](C)C=C2C=C[C@H](C)[C@H](CC[C@@H]3C[C@@H](O)CC(=O)O3)[C@H]21`, the AC50 was 37.6 µM (active). On to `C[C@](N)(Cc1ccc(O)c(O)c1)C(=O)O`, for which the call was inactive.

For `O=C1CCC(N2C(=O)c3ccccc3C2=O)C(=O)N1` (stereo unspecified), the result was inactive.

As for `NC(=O)NO`, the compound was called inactive.

Test system in the next assay: not listed separately
Kind of assay: CCTE_Deisenroth_DEVTOX-GLR_legacy_CellCount: (Legacy) Viability Assessment in CCTE's DevTox GLR-Endo Assay, Deisenroth Lab (AID 2284331). To be noted: actives raise or lower the signal. Summed up: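 Viability is taken from imaged nuclei counts in fixed RUES2-GLR cultures after 48 h of differentiation under two 24 h-spaced chemical exposures, 10 concentrations from 1 nM to 200 uM, gain or loss versus DMSO baseline.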
Consider `O=C(O)c1cc(N=Nc2ccc(S(=O)(=O)Nc3ccccn3)cc2)ccc1O`, for which the result was inactive. On to `CC[C@H](C)C(=O)O[C@H]1C[C@@H](C)C=C2C=C[C@H](C)[C@H](CC[C@@H]3C[C@@H](O)CC(=O)O3)[C@H]21`, for which the AC50 is 2.83 µM (active).

Regarding `C[C@](N)(Cc1ccc(O)c(O)c1)C(=O)O`, the outcome was inactive. For `O=C1CCC(N2C(=O)c3ccccc3C2=O)C(=O)N1` (stereo unspecified), the result was inactive. On the same count and under the same terms, in the case of `Nc1nc2ncc(CNc3ccc(C(=O)N[C@@H](CCC(=O)O)C(=O)O)cc3)nc2c(=O)[nH]1` it was “inactive”. Turning to `NC(=O)NO`, the AC50 was 64.7 µM (active).

For `Cn1c(=O)c2c(ncn2C)n(C)c1=O`, the call was inactive.
